The text below walks through data of the supplement of paper PMC8866396.

One assay has as its system IL-6-GFP PC-9GR. Description: cell viability (CCK-8 OD) relative to DMSO control (fraction of control); higher = more viable cells. Conditions: compound concentration: 10 uM; treatment time: 48 h. The gist of the method: (§1)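 In 96-well plates, 3000 cells/well of PC-9 or PC-9GR lung cancer cells with lentiviral IL-6-GFP overexpression received each compound of a purchased 510-compound library at a final 10 μM for 48 h. Viability, measured by CCK-8 absorbance, is each well's optical density relative to the vehicle control well. Data come from two independent replicates.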

For the next assay, the system named is IL-6-GFP PC-9. Described as above. Conditions: compound concentration: 10 uM; treatment time: 48 h. Put shortly:
as §1

Structures can show the parent of a compound that is named as a salt. ± gives the standard deviation of the averaged measurements.

Turning to `COc1cc2nccc(Oc3ccc(NC(=O)C4(C(=O)Nc5ccc(F)cc5)CC4)cc3)c2cc1OC`, the cell viability was found to be 0.886 ± 0.23 with IL-6-GFP PC-9GR and 0.56 ± 0.041 with IL-6-GFP PC-9.

As to `Cn1c(=O)cc(N2CCCC(N)C2)n(Cc2ccccc2C#N)c1=O` (centres undefined) [Alogliptin(SYK-322)benzoate], the figures for the cell viability in the assay with IL-6-GFP PC-9GR and in the assay on IL-6-GFP PC-9 were 0.986 ± 0.057 and 1.05 ± 0.088, respectively.

Take `O=c1c(-c2ccc(O)cc2)coc2cc(O)cc(O)c12` [Genistein]: the values for the cell viability in the assay on IL-6-GFP PC-9GR and in the assay with IL-6-GFP PC-9 were 0.975 ± 0.05 and 0.58 ± 0.32, respectively.

As for `CC(=O)Nc1ccc(OC(=O)c2ccccc2OC(C)=O)cc1` [Benorylate], the cell viability in the assay on IL-6-GFP PC-9GR was 1.54 ± 0.41; with IL-6-GFP PC-9, 1.13 ± 0.046.

On to `CC(C)CC(NC(=O)CNC(=O)c1cc(Cl)ccc1Cl)B1OC(=O)CC(CC(=O)O)(C(=O)O)O1` (centres undefined) [Ixazomib Citrate (MLN9708)], for which the cell viability in the assay with IL-6-GFP PC-9GR stood at 0.316 ± 0.3; in the assay on IL-6-GFP PC-9, 0.339 ± 0.12.

For the compound `Cn1c(=O)cc(N2CCCC(N)C2)n(Cc2ccccc2C#N)c1=O` (centres undefined) [Alogliptin], the values for the cell viability in the assay with IL-6-GFP PC-9GR and with IL-6-GFP PC-9 were 0.0419 ± 0.21 and 1.29 ± 0.11, respectively.

Turning to `O=C(c1ccc(F)c(F)c1Nc1ccc(I)cc1F)N1CC(O)(C2CCCCN2)C1` (centres undefined) [Cobimetinib (GDC-0973, RG7420)], the cell viability with IL-6-GFP PC-9GR amounted to 0.7146 ± 0.0029; with IL-6-GFP PC-9, 0.115 ± 0.15.

Consider `NC(=S)N/N=C/c1ncccc1N` [Triapine], for which the cell viability with IL-6-GFP PC-9GR is 0.255 ± 0.16; in the assay on IL-6-GFP PC-9, 0.287 ± 0.024.

As for `COc1ccc2c(c1)nc(S(=O)Cc1ncc(C)c(OC)c1C)[n]2[Na]` (centres undefined) [Omeprazole Sodium], the cell viability with IL-6-GFP PC-9GR is 0.872 ± 0.13; with IL-6-GFP PC-9 it was 0.963 ± 0.16.

For `CCC1(O)CC2CN(CCc3c([nH]c4ccccc34)C(C(=O)OC)(c3cc4c(cc3OC)N(C=O)C3C(O)(C(=O)OC)C(OC(C)=O)C5(CC)C=CCN6CCC43C65)C2)C1.O=S(=O)(O)O` (centres undefined) [Vincristine sulfate], the figures for the cell viability in the assay on IL-6-GFP PC-9GR and in the assay on IL-6-GFP PC-9 were 0.587 ± 0.086 and 0.553 ± 0.11, respectively.

Turning to `CC(=O)OC1C(=O)C2(C)C(O)CC3OCC3(OC(C)=O)C2C(OC(=O)c2ccccc2)C2(O)CC(OC(=O)C(O)C(NC(=O)c3ccccc3)c3ccccc3)C(C)=C1C2(C)C` (centres undefined) [Paclitaxel], the cell viability with IL-6-GFP PC-9GR turned out to be 0.576 ± 0.036; in the assay with IL-6-GFP PC-9 it was 0.57 ± 0.026.

Regarding `O=C1OC(OC(=O)c2cccnc2Nc2cccc(C(F)(F)F)c2)c2ccccc21` (centres undefined) [Talniflumate], the cell viability amounted to 1 ± 0.022 in the assay on IL-6-GFP PC-9GR and 0.967 ± 0.02 with IL-6-GFP PC-9.

Regarding `CC(=O)OC(C)OC(=O)C(C)c1ccc(-c2ccccc2)c(F)c1` (centres undefined) [Flurbiprofen Axetil], the cell viability in the assay on IL-6-GFP PC-9GR came out at 1.17 ± 0.29; in the assay with IL-6-GFP PC-9 it was 1.16 ± 0.038.

In the case of `O=C(O)Cc1ccccc1Nc1c(Cl)cccc1Cl.OCCN1CCCC1` [Diclofenac Epolamine], the cell viability came to 1.34 ± 0.62 in the assay on IL-6-GFP PC-9GR and 1.06 ± 0.16 with IL-6-GFP PC-9.

Take `CCC1(O)C(=O)OCc2c1cc1n(c2=O)Cc2cc3c(CN(C)C)c(O)ccc3nc2-1.Cl` (centres undefined) [Topotecan HCl]: the cell viability with IL-6-GFP PC-9GR is 0.451 ± 0.033; with IL-6-GFP PC-9 it was 0.355 ± 0.11.

`CCOc1ccc(Cc2cc(C34OCC(CO)(O3)C(O)C(O)C4O)ccc2Cl)cc1` (centres undefined) [Ertugliflozin]: the cell viability in the assay with IL-6-GFP PC-9GR stood at 1.43 ± 0.46; in the assay with IL-6-GFP PC-9 it was 0.987 ± 0.16.

Turning to `CCOc1cc2ncc(C#N)c(Nc3ccc(OCc4ccccn4)c(Cl)c3)c2cc1NC(=O)/C=C/CN(C)C` [Neratinib (HKI-272)], the cell viability in the assay on IL-6-GFP PC-9GR was found to be 0.795 ± 0.045; in the assay with IL-6-GFP PC-9, 0.506 ± 0.052.

`Clc1ccc(C(c2ccccc2Cl)C(Cl)Cl)cc1` (centres undefined) [Mitotane]: the cell viability in the assay on IL-6-GFP PC-9GR came to 1.2 ± 0.1; in the assay with IL-6-GFP PC-9 it was 0.958 ± 0.05.

With `Cc1ccc(Nc2nccc(N(C)c3ccc4c(C)n(C)nc4c3)n2)cc1S(N)(=O)=O` [Pazopanib], the cell viability amounted to 0.795 ± 0.041 with IL-6-GFP PC-9GR and 0.725 ± 0.062 with IL-6-GFP PC-9.

As for `CN(C)CCCOc1nn(Cc2ccccc2)c2ccccc12.Cl` [Benzydamine HCl], the cell viability worked out at 0.996 ± 0.23 with IL-6-GFP PC-9GR and 0.549 ± 0.52 in the assay with IL-6-GFP PC-9.

Turning to `Cc1ccc(-c2cc(C(F)(F)F)nn2-c2ccc(S(N)(=O)=O)cc2)cc1` [Celecoxib], the cell viability in the assay on IL-6-GFP PC-9GR worked out at 1.13 ± 0.057; in the assay on IL-6-GFP PC-9, 1.09 ± 0.051.

Consider `Cc1c(Cl)cccc1Nc1ncccc1C(=O)O` [Clonixin], for which the cell viability in the assay with IL-6-GFP PC-9GR came out at 0.814 ± 0.24; in the assay on IL-6-GFP PC-9 it was 1.08 ± 0.027.

With `O=C(Nc1cnn2ccc(N3CCCC3c3cc(F)ccc3F)nc12)N1CCC(O)C1.O=S(=O)(O)O` (centres undefined) [Larotrectinib (LOXO-101) sulfate], the cell viability in the assay on IL-6-GFP PC-9GR amounted to 0.802 ± 0.05; in the assay with IL-6-GFP PC-9, 1.14 ± 0.12.

`CNCC(O)c1ccc(O)c(O)c1.O=C(O)C(O)C(O)C(=O)O` (centres undefined) [Epinephrine bitartrate]: the results for the cell viability in the assay with IL-6-GFP PC-9GR and with IL-6-GFP PC-9 were 1.17 ± 0.15 and 1.2 ± 0.022, respectively.

In the case of `CC(C)(C)OC(=O)NC1CCCCC/C=C\C2CC2(C(=O)NS(=O)(=O)C2CC2)NC(=O)C2CC(OC(=O)N3Cc4cccc(F)c4C3)CN2C1=O` (centres undefined) [Danoprevir (ITMN-191)], the cell viability in the assay with IL-6-GFP PC-9GR worked out at 1.1 ± 0.02; in the assay on IL-6-GFP PC-9, 0.931 ± 0.15.

As to `CC(N)c1ccc(C(=O)Nc2ccnc3[nH]ccc23)cc1.Cl.Cl` (centres undefined), the cell viability came out at 0.973 ± 0.42 in the assay with IL-6-GFP PC-9GR and 0.74 ± 0.23 in the assay with IL-6-GFP PC-9.

Turning to `CNC(=O)c1ccccc1Sc1ccc2c(/C=C/c3ccccn3)n[nH]c2c1` [Axitinib], the cell viability with IL-6-GFP PC-9GR came out at 0.712 ± 0.0072; in the assay on IL-6-GFP PC-9 it was 0.532 ± 0.05.
